Screening results as filed in PubChem.
Only some compounds are listed: those with a hit (about 8% of all), similar ones and a draw of the others.
MARV entry inh: Marburg virus entry inhibition; Marburg virus pseudotype entry/binding inhibition, cell-based; hit rate 6.5% among 18,000; AID 720532; Potency, µM (highest dose often 49.2 µM), for the others: at the top dose activity change, negative = inhibition, actives largely listed as inhibitors
LASV entry inh: Lassa virus entry inhibition; Lassa virus pseudotyped entry inhibition, cell-based qHTS; Potency, µM (series often up to 49.2 µM), inactives show at the highest dose activity change, negative = inhibition, hits mostly inhibitors; hit rate 4.1% among 18,000; AID 720533
* hit, by the source's call; u = inconclusive; x = no result shown; + = active, no number; ! = repeats disagree; [ ] = another dose, or the depositor's remark. Calls follow the shape of the full dose curve; tested in HEK293 cells. % is scaled to controls: 0 for no effect and ±100 for the full control effect; potency is read from the fitted curve at half-maximal effect.

SMILES | MARV entry inh | LASV entry inh
CCN(CCO)CCCC(C)Nc1ccnc2cc(Cl)ccc12 (stereo not given) | 1.26µM* | -17.1%
CC1(S(=O)(=O)O)CC(=O)c2ccccc2C1=O (stereo not given) | 14.1µM* | 25.1µM*
CC(C)=CCN1C(=O)C2(CC(C)=C[C@@H](C)O2)c2c(Br)cccc21 (stereo not given in full) | 11.3%[8.59 µM] | -12.8%[8.59 µM]
O=C1N(Cc2ccc(F)cc2)c2ccccc2[C@@]12O[C@H](COc1ccccc1)CC1CCCC12 (stereo not given in full) | 106.2%[8.59 µM] | 41.1%[8.59 µM]
CCC1CN2CCC1CC2C(O)c1ccnc2ccc(OC)cc12 (stereo not given) | 20µM* | u
CN1[C@@H]2CC[C@H]1CC(OC(=O)c1c[nH]c3ccccc13)C2 (stereo not given in full) | 20µM*! | u
Cc1ccc(O)c2ncccc12 | 32.8% | 12.1%
CCCCCCN1C[C@H](O)[C@@H](n2cc(C3CC3)nn2)C[C@H]1c1ccccc1 | u | 4.6%
CC(=CC[Si](C)(C)C)CCC=O | -25.1%[8.59 µM] | x
CN1C2CCC1CC(OC(c1ccccc1)c1ccccc1N)C2 (stereo not given) | 17.8µM* | -8.2%
CN1C(=O)c2ccccc2C1=O | 19.5%[107 µM] | -1.2%[107 µM]
Cc1cc(/C=C/c2ccc3cc(N(C)C)ccc3[n+]2C)c(C)n1-c1ccccc1 | u | 10µM*
COc1cc(OC)c2c(=O)c(-c3ccccc3)c(C)oc2c1OC | 11.6% | 1.6%
C(=Cc1nc(-c2ccccc2)oc1Nc1ccc2ccccc2c1)c1ccccc1 | -0.9%[8.59 µM] | -15.9%[8.59 µM]
CC(=O)OC1CC2C(C)(C)C(O)CC[C@@]2(C)C2CC[C@@]3(C)C(c4ccoc4)OC(=O)C4OC43[C@]12C (stereo not given in full) | u | -8.3%
CC(=O)OC1CC2C(C)(C)C(O)CC[C@@]2(C)C2CC[C@@]3(C)C(c4ccoc4)OC(=O)C4O[C@@]43[C@]12C (stereo not given in full) | 12.6µM* | u
COc1ccccc1-c1nc(NCc2ccccc2)c2ccccc2n1 | 12.6µM* | 14.1µM*
CC(C)n1nc(-c2cc3cc(O)ccc3[nH]2)c2c(N)ncnc21 | 3.55µM* | 3.98µM*
CCC=CC[C@@]1(C(=O)OC)C=C[C@@H](C)[C@H](c2ccccc2Br)N1C(=O)C(F)(F)F | -0.7%[8.59 µM] | 4.7%[8.59 µM]
CC(N)C(O)c1cccc(O)c1 (stereo not given) | -23.0% | 0.1%
CC(C)[C@H]1C(=O)N2CCC[C@H]2[C@]2(O)O[C@](NC(=O)[C@@H]3C[C@@H]4c5cccc6[nH]cc(c56)C[C@H]4N(C)C3)(C(C)C)C(=O)N12 | 7.08µM* | -18.7%
CCC1OC(=O)C(C)[C@@H](O[C@H]2C[C@@](C)(OC)C(O)C(C)O2)C(C)[C@@H](O[C@@H]2OC(C)CC(N(C)C)C2O)[C@@](C)(O)CC(C)CN(C)C(C)C(O)[C@]1(C)O (stereo not given in full) | 0.631µM* | u
COC(=O)CC=C1c2ccc3c(c2[C@@H](OC)[C@@H]1C)OCO3 | -6.1%[8.59 µM] | -1.9%[8.59 µM]
Oc1ccc(Cl)cc1Sc1cc(Cl)ccc1O | u | 12.6µM*
CCSc1ccc2c(c1)N(CCCN1CCN(C)CC1)c1ccccc1S2 | u | -17.3%[17.8 µM]
SMILES | MARV entry inh | LASV entry inh
CCOC(=O)C1(C(=O)OCC)Cc2ccc(C(C)=O)cc2C1 | -19.9%[8.59 µM] | x
CC#CCN1c2ccccc2[C@]23CCC(=O)N(Cc4cccc(C(F)(F)F)c4)C2=NC(C(=O)OC)=C(C(=O)OC)[C@H]13 | 18.5%[8.59 µM] | -6.8%[8.59 µM]
C=C1CCC2C(C)(CO)C(O)CCC2(C)C1C/C=C1\C(=O)OCC1O (stereo not given) | 11.2µM* | u
O=C(O)[C@@H](O)[C@H](O)[C@H](O)[C@@H](O)C(=O)O (tested in a mixture with another compound) | 15.5% | -15.0%
Oc1ccc2c3c1O[C@H]1c4[nH]c5ccccc5c4C[C@]4(O)[C@H](C2)N(CC2CC2)CC[C@@]314 | 22.4µM* | u
c1ccc2c(c1)Sc1ccccc1N2CCN1CCCC1 | u | -28.1%
Nc1nccc(-c2c(-c3ccc(F)cc3)ncn2C2CCNCC2)n1 | u | -12.8%
C[C@]12CC[C@@H]3c4ccc(O)cc4CC[C@H]3[C@@H]1CCC2=O | 16.5% | 31.6µM*!
COCC=CC1=CC2=CC(=O)C(C)(OC(=O)c3cnc4ccccc4n3)C(=O)C2=CN1CCCCO (stereo not given) | 45.6%[8.59 µM] | 6.1%[8.59 µM]
FC(F)(F)c1ccc(-c2nc(-c3ccccc3)oc2Nc2ccc3ccccc3c2)cc1 | 31.9%[8.59 µM] | x
COC(=O)CC=C1c2ccccc2[C@@H](OC)[C@@H]1C | 16.2%[8.59 µM] | 37.8%[8.59 µM]
OC[C@H]1O[C@@H](n2cnc3c(NCc4ccco4)ncnc32)[C@H](O)[C@@H]1O | 12.6µM* | u
O[C@@H]1C[C@H](c2ccccc2)N(CC2CCCCC2)C[C@@H]1n1cc(C2CC2)nn1 | -27.3% | -21.2%
COC(=O)C1=C(C(=O)OC)[C@@H]2Nc3ccccc3[C@@]23C[C@@H](C(=O)OC)N(C(=O)Nc2ccc(C(F)(F)F)cc2)C3=N1 | -15.4%[8.59 µM] | -15.9%[8.59 µM]
Oc1ccc([C@H]2CNCc3c2ccc(O)c3O)cc1O | 6.31µM* | -21.0%
Oc1ccc(Cl)cc1 | -16.3% | -4.3%
CN1CCc2cc3c(cc2[C@@H]1O)OCO3 | -24.3%[17.8 µM] | -1.6%[17.8 µM]
CC1=CC(=O)c2ccccc2C1=O | 10µM*! | u
CC(=O)[C@]12C[C@@H]3CCN(C(=O)N[C@@H]1c1ccccc1)[C@@]32C | u | -17.8%[8.59 µM]
O=C(C=Cc1ccccc1)Nc1cccc(C(=O)NCCc2ccccc2)c1 | 7.6% | -12.6%
COc1ccc2c(c1OC)C(Cc1ccccc1)N1CCc3cc4c(cc3C1=C2)OCO4 (stereo not given) | u | 25.1µM*
COc1ccc(O)c(CN2CCC3(CCC(CNC(=O)c4ccco4)O3)CC2)c1 (stereo not given) | -30.3% | 6.2%
C/C=C/c1ccc(O)c(OC)c1 | 7.0% | -5.4%
COc1ccc2c(c1)C[C@@H](C)O[C@]21C(=O)Nc2ccccc21 | 70.8%[8.59 µM] | 35.5%[8.59 µM]
C=CC[C@@H]1C=C[C@@H](Oc2ccc(OC)cc2)[C@H](CO)O1 | -14.9%[8.59 µM] | -7.2%[8.59 µM]
CCN1C(=NCc2ccc(OC)cc2)NC(c2cccc(F)c2)C(C(=O)OC)=C1C (stereo not given) | 2.4%[8.59 µM] | 18.1%[8.59 µM]
COc1c2c(c(CC=C(C)C)c3oc(=O)c(-c4ccc(O)cc4)c(O)c13)OC(C)(C)C=C2 | 1.9% | -5.0%
C[C@H](CSC(=O)c1ccccc1)C(=O)N1C[C@@H](Sc2ccccc2)C[C@H]1C(=O)O | 12.7% | -8.0%
CCN1C(=S)NC(c2cccc(F)c2)C(C(=O)OC)=C1C (stereo not given) | 20.3%[8.59 µM] | 7.3%[8.59 µM]
